Measured values: PubChem BioAssay (NCI)
Several values for one entry are separate records, joined by “and”; a condition that tells them apart may be missing. Equal values may be shown once. About 83,000 compounds went through this panel and 20% of them were active in at least one assay; those are over-represented in the sample as a whole.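 In brief: 96-well plates, 48 h treatment, single concentration, percent growth endpoint.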 Activity calls are given as the source filed them. How the source made its calls: active means growth percent below 10; inactive means the rest.

What follows are compounds tested on MDA-MB-468 breast (assay: NCI-60 one-dose screen, 48 h (100 = growth as untreated, 0 = no growth, -100 = all killed)). Settings: 10 µM unless noted.

Q: With CC(=O)NC(C)(C)C(=O)N1CCC[C@H]1C(=O)NC(C)(C)C(=O)N[C@@H](C)C(=O)NC(C)(C)C(=O)NC(C)(C)C(=O)N[C@@H](CCC(N)=O)C(=O)NC(C)(C)C(=O)N[C@H](C(=O)NC(C)(C)C(=O)NCC(=O)N[C@@H](CC(C)C)C(=O)NC(C)(C)C(=O)N1CCC[C@H]1C(=O)N[C@H](C(=O)NC(C)(C)C(=O)NC(C)(C)C(=O)N[C@@H](CCC(N)=O)C(=O)N[C@@H](CCC(N)=O)C(=O)N[C@H](CO)Cc1ccccc1)C(C)C)C(C)C as the compound, how does the growth read?
A: Its growth is -1.54% [4.25 µM] (active).

Q: How did the growth turn out when CC(=O)Nc1ccc(NC(C)=O)c2c1C(=O)c1ccccc1C2=O was run?
A: The growth was 107% (inactive).

Q: With C=C1CC2(OC1=O)C(=O)N(CCCN1C(=O)C3(CC(=C)C(=O)O3)c3ccccc31)c1ccccc12 (stereo not given) as the compound, how does the growth read?
A: The growth was -34% (active).

Q: Nc1ccc(O)c(C(=O)O)c1 was tested. Which growth did it give?
A: The growth was 73.1% (inactive) and 9.23% (active) and 98.8% (inactive).

Q: How did the growth turn out when O=S(=O)(Nc1cc(Sc2cccc3cccnc23)c(O)c2ccccc12)c1ccccc1 was run?
A: Its growth is -42.6% (active).

Q: CCOC(=O)c1c(NC(=O)c2ccc(C(C)(C)C)cc2)sc2cc(O)ccc12 was tested. Which growth did it give?
A: The growth was 87.9% (inactive).

Q: With O=C(/C=C/C12c3ccccc3C(c3ccccc31)C1C(=O)NC(=O)C12)c1ccccc1 (stereo not given) as the compound, how does the growth read?
A: Its growth is 9.65% (active).

Q: O=c1c2ccccc2c(Br)c(Br)c2ccccc12 was tested. Which growth did it give?
A: The growth was 8.15% (active).

Q: With COc1cccc(-c2nc3occn3c2-c2ccnc(NCCNS(=O)(=O)c3cccc4ccccc34)n2)c1 as the compound, how does the growth read?
A: The growth was 98.1% (inactive).

Q: For COc1ccc(OC)c(/C=N/Nc2ncnc3c2c(C)nn3C)c1, which growth is on record?
A: Its growth is 106% (inactive).
